TGFb inhibitor – qHTS for Inhibitors of TGF-b; 1.2% of 410,000 active; Potency, µM (highest dose often 46.1 µM), most hits filed as inhibitors; AID 588855, 2011; HepG2 CAGA-GFP TGF-b/SMAD3 reporter, GFP fluorescence, 18 h; TGF-beta stimulated, 500 pg/mL final; further: nearly all actives have a fitted effect of over 65% in size
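Inhibition was scored as loss of TGF-beta-induced (500 pg/mL final, 18 hours, 37 degrees C) GFP in HEPG2 cells carrying a CAGA-GFP reporter, in DMEM with 1% FBS. Well GFP was summed per cell; Activity was normalised to unstimulated and stimulated DMSO wells, then concentration-response fitting.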
HepG2 tox – qHTS for Inhibitors of TGF-b: Cytotox Counterscreen. HepG2 CAGA-GFP viability, ATP luminescence, 18 h. Potency, µM (doses to about 46.1 µM), actives largely listed as cytotoxic. 0.76% of 410,000 active. AID 588856, 2011
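HepG2 CAGA-GFP cells (1000/well, DMEM with 1% FBS) received compound, then TGF-beta at 500 pg/mL final, and were incubated 18 hours at 37 degrees C. Viability was read by CellTiter-Glo luminescence. Media-only wells were set as complete cell-killing and DMSO as no toxicity.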
TDP1 block – qHTS Assay for Inhibitors of Tyrosyl-DNA Phosphodiesterase (TDP1) | Tyrosyl-DNA phosphodiesterase 1 (Homo sapiens), Q9NUW8 | recombinant TDP1, AlphaScreen DNA substrate cleavage | Potency, µM (top dose mostly 130 µM), hits mostly inhibitors | 0.28% of 350,000 active; further: nearly all actives have a fitted effect of over 40% in size
Target sequence (Q9NUW8 whole entry, looked up): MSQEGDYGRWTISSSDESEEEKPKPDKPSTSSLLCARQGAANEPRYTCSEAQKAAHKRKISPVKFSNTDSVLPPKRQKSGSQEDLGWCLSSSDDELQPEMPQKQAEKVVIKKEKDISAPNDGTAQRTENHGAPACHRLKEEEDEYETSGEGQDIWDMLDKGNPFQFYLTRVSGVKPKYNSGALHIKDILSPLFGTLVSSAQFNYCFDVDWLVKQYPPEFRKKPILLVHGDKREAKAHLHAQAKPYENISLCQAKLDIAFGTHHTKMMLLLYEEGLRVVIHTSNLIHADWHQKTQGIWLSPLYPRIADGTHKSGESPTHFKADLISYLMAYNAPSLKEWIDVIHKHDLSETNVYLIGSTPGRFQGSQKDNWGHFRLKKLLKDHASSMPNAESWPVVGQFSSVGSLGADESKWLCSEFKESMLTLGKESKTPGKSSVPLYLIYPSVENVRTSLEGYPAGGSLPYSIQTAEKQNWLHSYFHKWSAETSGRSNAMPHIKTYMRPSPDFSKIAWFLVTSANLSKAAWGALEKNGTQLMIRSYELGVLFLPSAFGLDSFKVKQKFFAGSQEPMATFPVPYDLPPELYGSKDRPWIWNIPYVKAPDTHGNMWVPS
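Signal: AlphaScreen proximity between streptavidin donor and anti-FITC acceptor beads on intact substrate. Reaction: Tdp1 1 nM, substrate 15 nM final, 5 min RT after 15 min compound preincubation.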
DT40 TDP1 no CPT – qHTS for Inhibitors of human tyrosyl-DNA phosphodiesterase 1 (TDP1): qHTS in cells in absence of CPT; Potency, µM (titrated, usually from 46.2 µM), hits mostly inhibitors; AID 686978, 2013; 15% of 420,000 active; DT40 Tdp1-/- hTDP1 cells, no CPT, ATP luminescence, 48 h; further: nearly all actives have a fitted effect of over 55% in size
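Stably hTDP1-transfected Tdp1-null chicken DT40 cells were treated with library compounds minus camptothecin and grown for at least 48 hr at 37 °C, after which cellular ATP was quantified by luminescence.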
IL1B secr inh – qHTS for Inhibitors of Inflammasome Signaling: IL-1-beta AlphaLISA Primary Screen | 4.7% of 360,000 active | THP-1 LPS/ATP IL-1B secretion, AlphaLISA, 16 h; hits give low values | activity change, % at 57.5 µM; in the data active means activity change below about -50%; inconclusive means mostly about -30% to -49%
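THP-1 cells pretreated 1 hr with compounds (up to 57.5 uM final), then stimulated with LPS (250 ng/mL final) plus ATP (1.25 mM final); secreted IL-1B measured by AlphaLISA after 16 hr, decreased signal indicating inhibition.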
DT40 TDP1 CPT – qHTS for Inhibitors of human tyrosyl-DNA phosphodiesterase 1 (TDP1): qHTS in cells in presence of CPT; chicken DT40 Tdp1-/-;hTDP1 cells + 20 nM CPT, ATP luminescence, 48 h; Potency, µM (titrated, usually from 46.2 µM), hits mostly inhibitors; 12% of 420,000 active; AID 686979, 2013; further: nearly all actives have a fitted effect of over 55% in size
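Cell growth measured by CellTiter-Glo luminescence after a minimum 48 h, 37 C compound exposure with 20 nM CPT in Tdp1-knockout DT40 cells stably expressing hTDP1, seeded 400/well; qHTS titration format.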
Numbers stand for hits; 0 = inactive; ? = inconclusive; - = no result shown; ! = a repeat was not active; [ ] = remark or other dose. Sampled rows, rich in hits. Any-hit rate of the full collection: about 19%. Unless noted, the call rests on the fitted dose curve; in most records, active means well fitted curve in the direction sought with a large enough effect; inconclusive means small, poorly fitted or top-dose-only effect, or another doubt; inactive means no such curve, though single readings can be large; an effect the other way counts as inactive or inconclusive.

SMILES | TGFb inhibitor | HepG2 tox | TDP1 block | DT40 TDP1 no CPT | IL1B secr inh | DT40 TDP1 CPT
CNC(=O)c1c(NC(=O)CCS(=O)(=O)c2ccccc2)sc(C)c1C | 0 | 0 | 0[0.505 µM] | ? | 0 | ?
CC[C@H](C)[C@H](NC(=O)[C@H](Cc1ccc(O)cc1)NC(=O)[C@@H]1CCCN1C(=O)[C@H](CCCCN)NC(=O)[C@@H](N)CCCCN)C(=O)N[C@@H](CC(C)C)C(=O)O | - | - | 0 | - | - | -
Cc1nc(-c2ccc(O)c(O)c2)cs1 | 0 | 0 | 0 | ? | 0 | 16µM
Cc1nn(-c2ccccc2)c2c1N(CCCC(=O)NCc1ccc(Cl)cc1)C(=O)CS2 | ? | 0 | 0 | 23µM | - | 26µM
Cc1ccc(NC(=S)N(CCN(C)C)Cc2cc3cc(C)ccc3[nH]c2=O)cc1 | 0 | 0 | 0 | ? | -68 | ?
COc1ccc(Cl)cc1NC(=O)CSc1nc2ccccc2nc1N1CCCCC1 | 0 | 0 | 0 | 21µM | - | ?
CC(C)NC(=O)C1CCN(Cc2cccc(Oc3ccccc3)c2)CC1 | 0 | 0 | - | 0 | 0 | 0
CCCN(Cc1cc2cc(C)ccc2[nH]c1=O)C(=O)c1cccc(OC)c1 | 0 | 0 | 0 | ? | ? | ?
CCc1ccc(NC(=O)Cn2c(=O)n(Cc3ccco3)c(=O)c3oc4ccccc4c32)cc1 | 0 | 0 | 0 | 0 | - | 0
CCN(Cc1ccncc1)Cc1cn(C)nc1-c1ccc(Oc2ccccc2)cc1 | ? | 0 | 0 | 0 | 0 | 0
COc1ccc(NC(=O)CCOc2ccccc2F)cc1S(=O)(=O)N1CCCCC1 | 0 | 0 | 0 | ? | 0 | ?
O=C(CSc1nc2c(c(=O)[nH]1)CCCC2)Nc1ccccc1C(F)(F)F | 0 | 0 | 0 | 0 | - | 0
COc1cc(OC)cc(C(=O)N2CCCc3ccccc32)c1 | 0 | 0 | 0 | ? | 0 | 16µM
O=C(c1ccco1)N1CCN(C(=O)c2ccco2)C1=S | 11µM | 0 | - | 5.8µM | -100 | 2.6µM
CC#CCN1c2ccccc2[C@]23C[C@@H](C(=O)OC)N(S(=O)(=O)c4ccc(C#N)cc4)C2=NC(C(=O)OC)=C(C(=O)OC)[C@H]13 | - | - | 0[12.3 µM] | - | - | -
O=C(CCSCc1cccc(Cl)c1)NCCc1ccc(Cl)cc1 | ? | 0 | 0 | ? | 0 | 0
O=C(OC(C(=O)Nc1ccc(Cl)cc1C(F)(F)F)c1ccccc1)c1c(Cl)cccc1Cl (stereo unspecified) | 0 | 0 | 0 | 13µM | 0 | ?
COc1ccc2c(c1)CC(C(=O)NCCCN1CCN(c3ccc(F)cc3)CC1)CO2 (stereo unspecified) | 0 | 0 | 0 | 25.9µM | - | 20.6µM
CCCCN(C=O)c1c(CC)nc2ccc(C(=O)Nc3cc(-c4ccccc4)ccc3OC)cn12 | 7.1µM | 0 | - | 16µM | -70 | ?
O=C(CSc1nnc(-c2ccc(F)cc2)o1)N1CCCc2ccccc21 | 0 | 0 | 0 | 18µM | - | ?
O=C1C=C(C2CCCCC2)C(=O)c2ccccc21 | 0 | 0 | - | 15µM | 0 | 21µM
CCOc1ccc(Sc2cc(C(=O)NCc3ccccc3Cl)c3ccccc3n2)cc1 | 0 | 0 | 0 | 13µM | - | ?
C=CCn1c(CCCNC(=O)C(C)(C)C)nc2ccccc21 | 0 | 0 | 0 | ? | 0 | ?
COc1ccc(Nc2cc(NCCCO)c([N+](=O)[O-])c3nonc23)cc1 | 0 | 0 | - | 0 | 0 | 0
CCN1CCCc2cc(CN(CCN3CCOCC3)C(=S)Nc3cc(F)cc(F)c3)ccc21 | 0 | 0 | 0 | 21µM | 0 | ?
CCOC(=O)c1cc(-c2ccccc2)n(CCC(=O)N2CCN(c3ccccc3OC)CC2)c1C | ? | 0 | 0 | 8.2µM | ? | 12µM
Cc1noc(C)c1-c1ccc2ncnc(NCc3cccs3)c2c1 | - | - | - | 23.1µM | - | 11.6µM
